Bioassay records deposited in PubChem BioAssay by The Scripps Research Institute Molecular Screening Center.
bovine MsrA act: bovine MsrA enzyme activators, primary screen, biochemical, absorbance, HTS; Methionine sulfoxide reductase A (Bos taurus); purified bovine MsrA, absorbance read-out; activation, % at 10.6 µM; 360,000 compounds, 0.3% hits; in the data active = activation above about 7.5%;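 note: 0% = vehicle and 100% = reference activator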
MsrA inhibitor: bovine MsrA enzyme inhibitors, primary screen, biochemical, absorbance, HTS; purified bovine MsrA, absorbance read-out; 360,000 compounds, 0.75% hits; Methionine sulfoxide reductase A (Bos taurus); inhibition, % at 15.5 µM;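 note: 0% = vehicle wells with enzyme and 100% = reference inhibitor wells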
PG9 binder: binders of HIV-1 gp120 antibody PG9, primary screen, biochemical, TR-FRET; 360,000 compounds, 0.43% hits; inhibition, % at 6.7 µM; HIV-1 gp120 / PG9 antibody interaction; TR-FRET gp120-PG9 antibody binding; in the data active = inhibition above about 8.5%
rCAG binder: binders of r(CAG) RNA repeats, primary screen, biochemical, fluorescence; 370,000 compounds, 1.3% hits; inhibition, % at 3 µM; r(CAG) RNA repeat, TO-PRO-1 dye displacement fluorescence; AID 651821, 2012;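 active = inhibition above the plate cutoff, the mean of all test compounds on that plate plus 3 SD, cut at about 35% in these data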;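 note: 0% = DMSO alone and 100% = 100 µM mitoxantrone as full dye displacement; higher means more dye released from RNA so lower well fluorescence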
sPLA2-III inh: human group III sPLA2 inhibitors, primary screen, biochemical, QFRET, BODIPY PC-A2 liposome substrate. QFRET BODIPY PC-A2 liposome hydrolysis, fluorescence. inhibition, % at 12.2 µM. 370,000 compounds, 0.56% hits;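 active = inhibition above mean plus 3 SD of compounds lying within the high and low control bounds, cut at about 19% in these data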;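 note: 0% = median of test compound wells and 100% = no enzyme DMSO wells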
Target sequence (Q9NZ20 whole entry, looked up): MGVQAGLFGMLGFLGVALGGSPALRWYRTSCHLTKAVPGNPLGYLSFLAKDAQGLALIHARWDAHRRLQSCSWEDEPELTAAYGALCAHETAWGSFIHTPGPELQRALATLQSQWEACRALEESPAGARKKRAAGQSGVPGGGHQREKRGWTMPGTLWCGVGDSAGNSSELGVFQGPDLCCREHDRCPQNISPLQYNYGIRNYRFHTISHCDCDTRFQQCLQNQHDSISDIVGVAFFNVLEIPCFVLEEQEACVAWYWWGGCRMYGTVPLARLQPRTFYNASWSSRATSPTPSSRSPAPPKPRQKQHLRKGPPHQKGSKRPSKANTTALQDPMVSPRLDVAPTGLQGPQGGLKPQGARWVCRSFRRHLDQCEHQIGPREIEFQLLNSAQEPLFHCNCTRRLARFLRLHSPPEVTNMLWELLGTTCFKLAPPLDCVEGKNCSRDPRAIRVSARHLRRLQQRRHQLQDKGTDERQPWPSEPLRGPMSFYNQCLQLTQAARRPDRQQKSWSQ
MsrA conf: bovine MsrA inhibitors, retest, confirmation, biochemical, absorbance, HTS | shares compounds with MsrA inhibitor | purified bovine MsrA, absorbance read-out | inhibition, % at 15.5 µM | 2,300 compounds, 41% hits | AID 651822, 2012;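 note: coupled to thioredoxin reductase with NADPH and selenocystamine and DMSO as substrate; 0% = vehicle only and 100% = full effect of reference inhibitor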
* = called active by the depositor; · = no result shown. The list is not random: actives were taken first. Their share in the collection is about 3.2%. Cut-off read from the data, not from the text of the source, unless noted: active = inhibition above about 4.5%; inactive = the rest.

SMILES | bovine MsrA act | MsrA inhibitor | PG9 binder | rCAG binder | sPLA2-III inh | MsrA conf
COC(=O)C(C(C)=O)C1=C/C(=N\S(=O)(=O)c2ccc(C)cc2)c2ccccc2C1=O (centres undefined) | -2 | · | · | · | · | ·
CCN(CC)c1ccc(/C=N/NS(=O)(=O)c2ccc(CNC(C)=O)cc2)cc1 | -4 | 6.2* | -7 | 7 | -1 | 2
O=C(NCc1cccnc1)c1cc(C2CCCN(C(=O)c3ccccn3)C2)on1 (centres undefined) | -5 | 48* | 2 | 1 | 16 | 0
COc1ccc(NC(=O)c2cccn(CC=C(C)C)c2=O)cc1 | -5 | 4.7* | 1 | -7 | -5 | 2
N#Cc1ccc(/C=C2\CC3(OC(=O)c4ccc(Cl)cc4)CCCN2C3)cc1 (centres undefined) | · | · | · | 4 | -6 | ·
C[C@H]1COc2cc(Br)ccc2S(=O)(=O)N1Cc1cn(Cc2ccc(C(F)(F)F)cc2)nn1 | · | · | · | 2 | 7 | ·
C[C@@H]1CCN(C2CC2)S(=O)(=O)c2c(cccc2N2CC[C@H](O)C2)O1 | · | · | · | 2 | 0 | ·
CCOc1ccc(-n2c(SCC(=O)Nc3ccc4c(c3)OCCO4)nnc2-c2ccncc2)cc1 | · | · | · | 2 | 1 | ·
CCOC(=O)C1=C(C)NC(C)=C(C(=O)OCC)C1C(=O)OCC(=O)NC | -5 | 11* | 0 | -7 | 1 | 4
Nc1ccc(C(=O)CC(=O)Nc2ccc(Cl)cc2)cc1 | 0 | 5.0* | -1 | 9 | -18 | 1
Cc1noc(NS(=O)(=O)c2ccc(N/C=C\C(=O)c3ccncc3)cc2)c1C | -1 | 2 | 1 | 6 | -1 | ·
O=c1c2cc(Cl)ccc2oc2nc3n(c(=O)c12)CCCS3 | -2 | 8.9* | 0 | 14 | 5 | 5
CCOc1ccc(CCNC(=O)c2cc3ccsc3n2C)cc1OCC | · | · | · | 3 | 4 | ·
COc1c(O)ccc(/C=N\NC(=O)c2ccc3c(c2)OCO3)c1[N+](=O)[O-] | -4 | 8.1* | -2 | 1 | -1 | 4.9*
Cc1ccc(-n2ncc(Br)c(Br)c2=O)cc1 | -4 | · | · | · | · | ·
CC1CCN(C2=NC(=O)/C(=C/c3cccc(O)c3)S2)CC1 | -2 | 4.7* | -2 | 1 | -15 | 2
C(=C\c1ccco1)/c1nc2ccccc2[nH]1 | -3 | 5.6* | -2 | 13 | 0 | 4.9*
CC(=O)N[C@@H]1C[C@@H]2O[C@H](CO)CC[C@@H]2O[C@@H]1CCc1ccc(C#CC2(O)CCCC2)cc1 | · | · | · | -1 | 3 | ·
COc1ccc(C(=O)/C=C/c2ccc(O)cc2)cc1 | -2 | 5.0* | 1 | 3 | -3 | 4
O=C1c2ccccc2C(=O)C1c1ccc(O)cc1 | -5 | 4.9* | 1 | 4 | -10 | 3
O=c1c2ccccc2sn1-c1ccc(Cl)cc1 | 5 | -1 | 2 | 2 | 2 | ·
COc1ccc(C(=O)Nc2ccc(S(=O)(=O)Nc3cc(C)nc(C)n3)cc2)cc1 | 1 | 1 | 2 | 5 | -11 | ·
COCCNC(=O)/C(C#N)=C/c1ccc(C)o1 | -15 | 6.8* | 0 | -1 | 5 | 3
COC(=O)[C@H]1C[C@@]2(C)c3ccccc3N(C(=O)OC(C)(C)C)[C@H]2N1C(=O)OC(C)(C)C | · | · | · | -2 | 8 | ·
COCCCn1c(=NC(=O)c2ccccc2)c(C#N)cc2c(=O)n3cccc(C)c3nc21 | -4 | 2 | -1 | -9 | 2 | ·
CC(C)NC(=O)/C(C#N)=C/c1ccc2c(c1)OCCO2 | -9 | 6.3* | 0 | 2 | 5 | 4
COc1ccc(-n2c(C)c(C(=O)O)c3cc(OC)c4ccccc4c32)cc1 | -3 | -1 | 1 | 11 | -5 | ·
BrC(/C=N/Nc1nc(N2CCOCC2)nc(N2CCOCC2)n1)=C/c1ccccc1 | -2 | 5.5* | -1 | 4 | -3 | 4
